A selection: hits, their analogues and other compounds. The true share with any hit is near 3%.
IkB sig inh: inhibitors of IkB signaling in ABC-DLBCL cells; ABC-DLBCL IkBa-CBG/CBR dual luciferase ratio, 4 h; response scale: scaled: untreated 0%, proteasome inhibitor 100%; Potency, µM (titrated, usually from 57.1 µM); hit rate 0.04% among 110,000; AID 445; active = well fitted curve in the direction sought with a large enough effect in the signal ratio, not every such curve was filed as active; inconclusive = small, poorly fitted or top-dose-only effect, or a change in a side signal; the % refers to the signal ratio;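 also: the direction sought is a rising ratio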
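Luminescence ratio of IκBα-fused green versus native red beetle luciferase in OCI-Ly3 cells, 4 h post-doxycycline with compound; red signal alone, scaled from basal (0%) to zero light (-100%), flagged nonspecific or cytotoxic effects.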
p53ts 39C tox: p53ts cell cytotoxicity, nonpermissive temperature. H1299-p53A138V viability at 39C, ATP luminescence, 24 h. Potency, µM (titrated, usually from 46.1 µM), usual class: cytotoxic. hit rate 1.5% among 130,000; also: nearly all actives have a fitted effect of over 55% in size
p53ts 32C kill: kills p53ts cells at the permissive temperature; hit rate 0.93% among 130,000; H1299-p53A138V at 32C, ATP luminescence viability, 24 h; AID 924; Potency, µM (doses to about 46.1 µM), hits mostly cytotoxic; also: nearly all actives have a fitted effect of over 55% in size
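ATP-content luminescence (ATPlite) read-out after 24 h compound exposure at 32C in H1299-p53A138V cells (600/well). Tested up to 46 uM. Normalized to DMSO (0%) and 100 uM tamoxifen (100% killing); Hill-fit AC50.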
CRE Fsk mod: CRE-bla signaling modulation under forskolin stimulation. Potency, µM (doses to about 38.2 µM), actives largely listed as activators. CHO CRE-bla reporter (cAMP response element driving beta-lactamase), forskolin EC10, beta-lactamase ratio. AID 662. hit rate 2.5% among 71,000; active = well fitted activation curve with a large enough effect in the signal ratio, with a control signal flat, not every such curve was filed as active; inconclusive = small, poorly fitted or top-dose-only effect, or effect the other way, or a change in a side signal; the % refers to the signal ratio
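Cells were plated overnight at 37 °C, exposed to compound titrations plus EC10 NKH 477 for 3 h, then given CCF4 dye for 2 h at room temperature. Blue/green (460/530 nm) ratio was converted to %Activity and AC50 values calculated.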
Peg3 imprint: inducers of genomic imprint erasure in mouse ES cells | hit rate 0.02% among 110,000 | mouse ES Peg3-LacZ reporter, beta-gal luminescence, 40 h | AID 1948 | Potency, µM (doses to about 60.7 µM), usual class: activators
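Gelatin-coated wells received 300 freshly trypsinized female ES cells with a Peg3LacZ-Neo reporter on the maternal allele, then incubated 40 hours at 37C. BetaGlo was added for 5 minutes at room temperature before a single luminescence read.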
A number is an active result; - = inactive; ? = inconclusive; . = no result given; [ ] = another dose, or the depositor's remark. Unless noted, calls follow the shape of the dose curve; as a rule, active = well fitted curve in the direction sought with a large enough effect; inconclusive = small, poorly fitted or top-dose-only effect, or another doubt; inactive = no such curve, though single readings can be large; an effect the other way counts as inactive or inconclusive.

SMILES | IkB sig inh | p53ts 39C tox | p53ts 32C kill | CRE Fsk mod | Peg3 imprint
CCCCC1CCC(C(=O)N2CC(=O)Nc3ccc(C)cc3C2c2ccc(F)cc2)CC1 (centres undefined) | - | - | - | . | -[10.9 µM]
COc1ccc(-c2cn3nc(N4CCC(C(=O)Nc5ccccc5OC)CC4)sc3n2)cc1 | . | . | - | . | .
CC(C)c1ccc(-c2noc(SCC(=O)N3CCN(c4ccccc4F)CC3)n2)cc1 | - | 6.3µM | ? | . | -[10.9 µM]
O=C(NCc1ccccc1Cl)c1cccc(C(F)(F)F)c1 | . | 16µM | - | . | .
CC1CCN(c2ccc(-c3cccc(NS(=O)(=O)c4cccs4)c3)nn2)CC1 | ? | 3.16µM | 10µM | . | -[10.9 µM]
COc1ccc(CNC(=O)c2cc3c(=O)n(Cc4cccnc4)ccc3nc2C)cc1 | - | - | - | . | -[10.9 µM]
Cc1ccc2c(CNCc3cccc(Cl)c3)c(C(=O)O)n(Cc3ccc(F)cc3Cl)c2c1 | ? | - | - | . | -[10.9 µM]
Cc1ccc(NS(=O)(=O)c2ccc3[nH]c4c(c3c2)CCCCCC4)cc1C | ? | ? | - | . | -[10.9 µM]
Cn1c(=O)c(-c2ccc(F)cc2)nc2cnc(N3CCOCC3)nc21 | -[11.4 µM] | - | - | 2.5µM | -
COc1ccccc1N1CCN(C(=O)CSc2nc(-c3ccc(C(C)C)cc3)no2)CC1 | ? | ? | 7.9µM | . | -[10.9 µM]
Cc1ccc(-c2cn3cccnc3n2)cc1NC(=O)Nc1ccc(F)cc1 | - | - | - | . | -[10.9 µM]
COc1ccc(-c2cc3nc(C)cc(NCCO)n3n2)cc1 | - | ? | ? | ? | -
COc1ccc(OC)c(NC(=O)CN(C)S(=O)(=O)c2ccc3[nH]c4c(c3c2)CCCC4)c1 | . | . | - | . | .
Cc1ccc2c(CC(=O)Nc3ccc(S(=O)(=O)N4CCC(C)CC4)cc3)coc2c1 | - | - | - | . | -[10.9 µM]
CC(C)(C)c1cc(Br)ccc1OCC(=O)Nc1ncn[nH]1 | - | - | - | - | -
O=C(Nc1ccc(-c2noc(CCc3ccccc3)n2)cc1)c1ccco1 | ? | 10µM | ? | ? | -
CC(C)C1N=C2c3ccccc3N=C(SCC(=O)NCc3ccc(Cl)cc3)N2C1=O (centres undefined) | - | - | - | . | -[10.9 µM]
O=C(CSc1nc(-c2ccccc2)no1)N1CCCCC1 | ? | - | - | . | -[10.9 µM]
Cc1ccc(CCNC(=O)c2ccc3c(c2)nc2n3CCCCC2)cc1 | ? | - | - | . | -[10.9 µM]
CCC(Sc1nc2c(cnn2-c2ccc(Cl)cc2)c(=O)[nH]1)C(=O)OC (centres undefined) | - | - | - | 3.2µM | -
COc1cc(OC)c(-c2nn3c(-c4ccncc4)nnc3s2)cc1OC | - | - | - | ? | -
CSc1nc(N)nc(SCC(=O)c2ccccc2)c1C#N | ? | - | - | 3.2µM | -
CCOC(=O)N1CCN(C(=O)c2cc(-c3ccc(OCC)cc3)nc3ccccc23)CC1 | - | 10µM | 5µM | ? | -
COc1ccc(C(=O)Nc2nnc(C)s2)cc1 | ? | 13µM | 13µM | . | -[10.9 µM]
Cn1nc(C(=O)NCc2cccnc2)c2ccccc2c1=O | - | - | - | ? | -
SMILES | IkB sig inh | p53ts 39C tox | p53ts 32C kill | CRE Fsk mod | Peg3 imprint
CCOC(=O)c1ccc(NS(=O)(=O)c2ccc3[nH]c4c(c3c2)CCCCC4)cc1 | ? | 15.8µM | ? | . | -[10.9 µM]
COc1cccc(-c2nc(C(N)=O)c3[nH]c(=O)n(-c4cccc(Cl)c4)c3n2)c1OC | - | - | - | 10µM | -
CN(C)S(=O)(=O)c1ccc(C(=O)NCCSc2c(-c3ccc(Br)cc3)[nH]c3ccccc23)cc1 | ? | - | - | . | -[10.9 µM]
O=c1c(-c2ccc(F)cc2)nc2cnc(N3CCNCC3)nc2n1-c1ccccc1 | -[11.4 µM] | ? | 13µM | ? | -
c1ccc(Cn2nnc3c(N4CCOCC4)ncnc32)cc1 | - | - | - | 10µM | -
Cc1ccc(NC(=O)CN2C(=O)CCc3ccccc32)cc1C | - | - | - | . | -[10.9 µM]
Cc1cc(C)n2cc(CSc3nnc(-c4ccccc4)o3)nc2n1 | - | - | - | 13µM | -
CCC(C)Sc1nc2c(cnn2-c2ccc(C)cc2)c(=O)[nH]1 (centres undefined) | - | - | - | 1.6µM | -
Cc1cc(C)n2nc(SCC(=O)Nc3ccc(O)cc3)nc2n1 | - | - | - | . | -[10.9 µM]
O=C(O)C1C2CCC(O2)C1C(=O)Nc1cccc(F)c1 (centres undefined) | - | - | - | 10µM | -

Screens: PubChem BioAssay, National Center for Advancing Translational Sciences (NCATS)
